These results are taken from PubChem BioAssay AID463173 (ICCB-Longwood Screening Facility, Harvard Medical School, 2010).

About 4,300 (8.3%) of roughly 52,000 compounds were called active. Cut-off read from the data, not from the text of the source: active = survival mostly below about 52% (no sharp cut-off); inactive = mostly above about 56%. For the sample, actives were picked, then their nearest neighbours and some compounds at random.

The assay relates to DeltatarO mutant. Description: S. aureus survival, RN4220 and DeltatarO strains – OD600, teichoic acid synthesis inhibitors, primary screen (AID 463173). Conditions: S. aureus RN4220 wild type/DeltatarO growth, OD600, 18 h, active compounds read low, screened at 18.75 µg/mL (by protocol).
For `Cc1ccc(COC(=O)c2ccc(-c3nnn(Cc4ccc(C)cc4)n3)cc2)cc1`, the survival was 69% (inactive). For `Cc1ccc(Cl)cc1NC(=O)c1oc2ccc(S(=O)(=O)N3CCCCCC3)cc2c1C` the value was 93% (inactive).

Regarding `CCCN(C(=O)Nc1cn(CC(C)C)c(=O)c2ccccc12)c1ccc(F)cc1`, the survival is 82% (inactive).

Regarding `CCc1ccc(C(c2ccccc2)c2c(C)[nH]c3ccccc23)s1` (stereo not drawn), the survival is 25% (active).

Turning to `Cc1ccc(NC(=O)CSc2nnc(COc3ccc(Cl)cc3)o2)cc1`, the survival was 49% (inactive). For `O=C(Cn1c(=O)nc(-c2ccccc2)c2ccccc21)Nc1cccc(C(F)(F)F)c1` the value was 104% (inactive). For `COc1ccc(N(C(=O)c2ccc(C(C)(C)C)cc2)S(=O)(=O)c2ccc(Cl)cc2)cc1` the value was 81% (inactive); for `CCC(NC(=O)Nc1ccc(OC)c(OC)c1)c1c(-n2cccc2)sc2c1CCN(C)C2` (stereo not drawn), 65% (inactive); for `COc1ccc(C(=O)Nc2nnc(S(=O)(=O)N(C)c3ccc(C)cc3)s2)cc1`, 79% (inactive). `COc1ccc2c(c1)-c1nc(NC(=O)c3ccc(OC)c(Br)c3)sc1CC2`: the survival was 59% (inactive).

On to `COc1ccc2c(=O)c(NC(=O)Nc3ccc(F)cc3F)c[nH]c2c1`, for which the survival was 92% (inactive).

In the case of `CN1CCSc2ccc(C(=O)NCc3ccccc3F)cc21`, the survival was 134% (inactive). On to `COc1ccc(NC(=O)Cn2c(SCc3ccc(F)cc3)nc3cccnc32)cc1OC`, for which the survival was 74% (inactive). Consider `CCOC(=O)c1cnc(N2CCN(c3ccc(C)cc3C)CC2)c2ccccc12`, for which the survival is 87% (inactive).

For `CCc1ccc(OC(=O)c2sc3ncn(Cc4cccc(F)c4)c(=O)c3c2C)cc1`, the survival was 115% (inactive). For `CCOC(=O)c1ccc(NC(=O)CC2C(=O)N(c3cccc(C)c3)C(=O)N2CCOC)cc1` (stereo not drawn) the value was 74% (inactive); for `COc1ccc(NC(=O)c2nc(SCc3ccccc3F)ncc2Cl)cc1`, 73% (inactive). For `Cc1ccc(C(=O)c2sc(Nc3ccccc3F)c(S(=O)(=O)c3ccccc3)c2N)c(C)c1` the value was 74% (inactive); for `O=C(Nc1ccc(F)cc1)C1CCN(S(=O)(=O)c2ccc3c(c2)CCCN3C(=O)C2CCC2)CC1`, 73% (inactive); for `COc1cccc2c1Oc1ncccc1N(c1ccc(C(=O)NCc3ccccc3Cl)s1)C2`, 91% (inactive). Take `CCOC(=O)c1ccc(OC(=O)c2cn(-c3cccc(OC)c3)c(=O)c3ccccc23)cc1`: the survival is 85% (inactive). For `CCCCN1C(=O)C(O)(c2c(C)[nH]c3ccccc23)c2cc(Br)ccc21` (stereo not drawn), the survival was 27% (active). For the molecule `COc1cccc(-c2nc(CS(=O)CC(=O)N3CCN(c4cccc(C(F)(F)F)c4)CC3)c(C)o2)c1` (stereo not drawn), the survival is 0% (active). On to `CCOc1ccc(C(=O)CSc2nc3c(c(=O)n(C)c(=O)n3C)n2C(C)C)cc1`, for which the survival is 77% (inactive).

With `Cn1c(=O)c2c(-c3ccccc3Br)n(Cc3ccccc3)cc2n(C)c1=O`, the survival is 88% (inactive). As for `Cc1ccc(C(=O)NCc2nnnn2-c2ccc(C)c(C)c2)cc1`, the survival is 115% (inactive). On to `CN(c1ccccc1)S(=O)(=O)c1nnc(NC(=O)c2ccccc2)s1`, for which the survival is 32% (active).

Consider `COc1ccc(NC(=O)c2ccco2)cc1NC(=O)COc1cc(C)ccc1C(C)C`, for which the survival is 63% (inactive).

With `Cc1ccc(NC(=O)Cn2c(-c3cncs3)nc3ccccc32)c(Br)c1`, the survival is 63% (inactive).

As for `CCc1ccc(NC(=O)c2ccc(CN3CC(=O)N4CCCCC4C3=O)cc2)cc1` (stereo not drawn), the survival is 66% (inactive). For `Cc1ccc(C)c(-c2[nH]c3c(c2-c2c(-n4cccc4)n(C)c(=O)[nH]c2=O)c(=O)[nH]c(=O)n3C)c1` the value was 59% (active); for `COc1ccc(OCCn2nnc3sc4c(c3c2=O)CCCC4)cc1`, 83% (inactive). For `Cc1c(Cl)cccc1Nc1nn2c(=O)c3ccc(C(=O)N(C)Cc4ccccc4)cc3nc2s1`, the survival was 81% (inactive). Turning to `COc1cccc(-n2c(-c3ccc(Cl)cc3)cc3c2CC(C)(C)CC3=O)c1`, the survival is 35% (active). For `CC(C)OC(=O)c1ccc(Cn2nnc3sc4c(c3c2=O)CCCC4)cc1` the value was 20% (active); for `Cn1c(=O)c2c(-c3ccccc3)n3c(c2n(C)c1=O)C(c1ccc([N+](=O)[O-])cc1)Nc1ccccc1-3` (stereo not drawn), 34% (active); for `CCOc1ccc(CCNC(=O)Cn2nnc(-c3ccc(OC)c(OC)c3)n2)cc1OCC`, 65% (inactive).

Regarding `COc1ccc(C(=O)Nc2cccc(-c3nc4cccnc4s3)c2C)c(OC)c1`, the survival is 103% (inactive). Then `Cc1c(CCNC(=O)c2c(F)cccc2F)sc2nc(-c3ccc(F)cc3)nn12`, with 117% (inactive). As for `Cc1ccc(-c2nc3cc(Cl)ccc3o2)cc1NC(=O)c1cc([N+](=O)[O-])ccc1N1CCOCC1`, the survival was 57% (inactive). As for `Cc1ccc(-n2nnc(-c3nsc(NC(=O)c4cccc(Cl)c4)n3)c2C)cc1C`, the survival is 76% (inactive). Then `CCOC(=O)c1cc2c(=O)n3ccccc3nc2n(CC2CCCO2)c1=NC(=O)c1ccc(F)cc1` (stereo not drawn), with 54% (inactive); and `COc1cc(C(=O)n2nc(C)c(Sc3ccc(Cl)cc3)c2C)cc(OC)c1OC`, with 57% (inactive); and `Cc1ccc(Cc2nc3ccccc3nc2SCC(=O)N2CCN(c3ccccc3F)CC2)cc1`, with 49% (inactive).

As to `CCc1ccc(OCC(=O)Nc2ccc(S(=O)(=O)Nc3onc(C)c3C)cc2)cc1`, the survival was 73% (inactive).

`COc1cccc(-n2cc(C(=O)Nc3cc(C)c(Cl)cc3OC)c3ccccc3c2=O)c1`: the survival was 56% (inactive). Then `CC1(C)CC(=O)c2cc(C(=O)Nc3ccc(Br)cc3)c(=O)[nH]c2C1`, with 70% (inactive); and `Cc1cc(NC(=O)COc2ccccc2)cc(-c2nc3ccccc3o2)c1O`, with 94% (inactive).

As for `CCOC(=O)c1c(NC(=O)CSc2cn(CCNC(=O)c3ccc(OCC)cc3)c3ccccc23)sc2c1CCC2`, the survival was 91% (inactive). For `CCCN(CCC)S(=O)(=O)c1ccc(C)cc1` the value was 97% (inactive); for `Cn1c(=O)c2c(-c3ccccc3Cl)n(-c3cc(Cl)ccc3O)cc2n(C)c1=O`, 53% (active). Then `Clc1cccc(CSc2nc(NCCc3ccccc3)c3ccccc3n2)c1`, with 102% (inactive); and `CCc1ccc(NC(=O)Cn2c(C(=O)OC)cc3oc(C)cc32)cc1`, with 65% (inactive). For `CCN(CC)c1ccc2c(c1)OC(N)=C(C#N)C2c1cccc(F)c1` (stereo not drawn) the value was 2% (active); for `COc1ccc(NC(=O)Cc2noc3ccc(C)cc23)cc1Cl`, 56% (active); for `CCc1ccc(CNC(=O)c2cc(-c3ccc(Cl)s3)nc3ccccc23)cc1`, 83% (inactive). In the case of `Cc1ccc(CNC(=O)CCCCn2c(=O)c3ccccc3n(Cc3ccc(C)cc3)c2=O)cc1`, the survival is 67% (inactive).

Turning to `COc1cc2ccccc2cc1C(=O)Nc1ccc2oc(-c3cc(Br)ccc3Cl)nc2c1`, the survival is 75% (inactive).
